We go through 46 sequences from publication PMC7819943, “Rice protein-binding microarrays: a tool to detect cis-acting elements near promoter regions in rice”.

Whole data set: some 68,000 sequences, median “fluorescence intensity (a.u.)” near 9,100, cut for the highest 2% near 16,000. Shown is part of a subset that was picked to be rich in the highest values.

Chain of OsWRKY34 (Q0JBA9 entry or part of it): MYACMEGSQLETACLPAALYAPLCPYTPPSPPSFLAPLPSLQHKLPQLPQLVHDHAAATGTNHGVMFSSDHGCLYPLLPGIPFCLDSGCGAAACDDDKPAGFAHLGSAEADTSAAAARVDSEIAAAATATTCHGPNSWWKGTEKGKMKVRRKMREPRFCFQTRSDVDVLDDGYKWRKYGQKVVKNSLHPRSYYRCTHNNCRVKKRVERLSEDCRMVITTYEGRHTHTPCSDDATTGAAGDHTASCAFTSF

In the test the target is OsWRKY34 (Oryza sativa, UniProt Q0JBA9 1-250). Briefly: protein-binding microarray (RPBM); PBS, 2% BSA, 51.3 ng/ul salmon testes DNA, 50 uM zinc acetate, 200 nM TF, 25 C, 1 h; high values mean tight binding. As to conditions: protein: recombinant; tags: N-terminal polyhistidine and DsRed monomer fusion (pET32a); label: CyDye5-dUTP incorporated in the synthesized complementary strand; 3' TTTTT single-stranded linker to array surface; dsDNA, one strand shown. Summed up:
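Transcription factors, each fused N-terminally to a polyhistidine tag and DsRed, were expressed in E. coli BL21-CodonPlus and purified on Ni–NTA. A custom Agilent array was made double-stranded by primer extension with Cy5-dUTP and blocked with 2% BSA. It was incubated with 200 nM protein in PBS, 2% BSA, salmon testes DNA and 50 µM zinc acetate at 25 °C for 1 h, then washed. The binding signal is per-feature fluorescence intensity (arbitrary units) read on an Axon 4000B scanner.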
Regarding “ATATATATGGATTAGGTTTGGATTGGGGATCATTTGTATGCGGAGTCACCTAGTGCAG”, the binding signal is 8360 fluorescence intensity (a.u.).
For “CGCCCACCCACGCATCCATCCATCGATCGCAGCCAAATTCCGGAGTCACCTAGTGCAG”, the binding signal was 9430 fluorescence intensity (a.u.).
Take “TATATACTTTCATGGGTCTATATTTATATGTATGTATACACGGAGTCACCTAGTGCAG”: the binding signal was 8690 fluorescence intensity (a.u.).
Consider “CTCCCTCCGTTTCTAAATATTTGATACCGTTGACTTTTTACGGAGTCACCTAGTGCAG”, for which the binding signal is 22300 fluorescence intensity (a.u.).
Turning to “TCCTGTGTTTTTTCTGTGTTTTGCAATCCTCTGTTTTACACGGAGTCACCTAGTGCAG”, the binding signal was 10900 fluorescence intensity (a.u.).
In the case of “CTCTGTCCTATTGGAACATTTCTCTGAAGCAACACCATATCGGAGTCACCTAGTGCAG”, the binding signal is 9340 fluorescence intensity (a.u.).
For “GCACCTCTTTCCTATCACGCGTCACCTTGCTCCATTGTCGCGGAGTCACCTAGTGCAG”, the binding signal was 19000 fluorescence intensity (a.u.).
Turning to “CGCCTCCGCCTCCGTCGACTCCGCGCCTCCGCCGCCACCCCGGAGTCACCTAGTGCAG”, the binding signal was 15100 fluorescence intensity (a.u.).
With “GGTGAAGCTCTGCGCTGACACGTTGATGCAGCGGAGCACGCGGAGTCACCTAGTGCAG” the figure was 18900 fluorescence intensity (a.u.); with “ACGATCAGTGTCATCACAGGGCGGCGGGGTTCCTATCCATCGGAGTCACCTAGTGCAG”, 13200 fluorescence intensity (a.u.).
With “TGTTCTGGTTCGGATCTGAGCGGGTGTTGGGTGTTTTCAACGGAGTCACCTAGTGCAG”, the binding signal is 9230 fluorescence intensity (a.u.).
The same measure for “TCCTCGCGTTCTTTTTCTCCACCGAGACCACCGGCGCTCTCGGAGTCACCTAGTGCAG”: 9050 fluorescence intensity (a.u.); for “CATTATCGTCGTCGTCGTCGTCGTAGTCATGTCGTGGGGCCGGAGTCACCTAGTGCAG”: 8180 fluorescence intensity (a.u.).
Turning to “ATACATATTTTTTTCTCTATTTCTGCCCAACATGTTTTTCCGGAGTCACCTAGTGCAG”, the binding signal was 8950 fluorescence intensity (a.u.).
Consider “TCTACGGGTATCCCGCGTCGACAATATTCCCATGCATTTACGGAGTCACCTAGTGCAG”, for which the binding signal was 10900 fluorescence intensity (a.u.).
For “GTTTTTTAATAGATAACGCCGTTGACTTTTTTTCACATGTCGGAGTCACCTAGTGCAG”, the binding signal is 21500 fluorescence intensity (a.u.).
Turning to “GGTGGAGGCGGGCGCGGTGGAGGCGGGGAGGAAGGGGAGCCGGAGTCACCTAGTGCAG”, the binding signal is 15100 fluorescence intensity (a.u.).
With “TGCTTTCGTTGGGTTGGGGAAGGGGAGGCGTCGCTTGGTCCGGAGTCACCTAGTGCAG” the figure was 17100 fluorescence intensity (a.u.); with “AGGCTACACTATTAAACTTGCTCTTCTCAAGCTACTTCAACGGAGTCACCTAGTGCAG”, 8190 fluorescence intensity (a.u.); with “ATAGATGACGCTGTTGATTTTTTTCTCACATGTTTGACCACGGAGTCACCTAGTGCAG”, 10400 fluorescence intensity (a.u.).
With “TTCCACAGAGTCAAGTCCACAGAACGTATGCTCCATGTTCCGGAGTCACCTAGTGCAG”, the binding signal was 8160 fluorescence intensity (a.u.).
Regarding “TTGTTCTTGCTGCATTTCTTCTTCTCGTTTTTTTTTCTTTCGGAGTCACCTAGTGCAG”, the binding signal was 16900 fluorescence intensity (a.u.).
“ATCATTTCGCACATTAACTCTCTCTCTCTCTCTCCATTTTCGGAGTCACCTAGTGCAG”: the binding signal is 15200 fluorescence intensity (a.u.).
With “GTTTACCATTGCATTCCCCGGTCCACGTGCATCAGTGCATCGGAGTCACCTAGTGCAG” the figure was 9610 fluorescence intensity (a.u.).
On to “ACCATTGTCGCATGCTCACATCCCATCTTTTCCAAAGGGACGGAGTCACCTAGTGCAG”, for which the binding signal was 10300 fluorescence intensity (a.u.).
The same measure for “AATGTATGACGCAGTTGACTTTGTGACAAACGTTTGACCTCGGAGTCACCTAGTGCAG”: 12300 fluorescence intensity (a.u.); for “TGGCGGCTCGGTGGCGGAGCTCCGGTGTGGGGTGGTGTGGCGGAGTCACCTAGTGCAG”: 8140 fluorescence intensity (a.u.); for “TATACCTCTCTCTCTCTCTCTCTCTCTCTCTCTCTCTCTTCGGAGTCACCTAGTGCAG”: 8280 fluorescence intensity (a.u.).
For “CAAACATGTGCTAAAAAGTCAACGGTGTCAACCATTTTGACGGAGTCACCTAGTGCAG”, the binding signal is 11600 fluorescence intensity (a.u.).
In the case of “CATTTTCTTGGTTTGGTCTTTTTTATTGTTGGGTGTGTTTCGGAGTCACCTAGTGCAG”, the binding signal was 15500 fluorescence intensity (a.u.).
“GACTACTGAATGTGCTATTCTTGGCCTTTTCTATAGATAACGGAGTCACCTAGTGCAG”: the binding signal was 9960 fluorescence intensity (a.u.).
For the sequence “GGTACTCTCTTCGTTTTTAGTATACGACGCCGTTGACTTTCGGAGTCACCTAGTGCAG”, the binding signal is 16000 fluorescence intensity (a.u.).
The same measure for “GTCCAGATACTAAGGTGTATGGTATTATCGGAAAACCTGTCGGAGTCACCTAGTGCAG”: 24300 fluorescence intensity (a.u.).
For the sequence “TCCTTCCATCTCTCTGCTCACTTCACTTCACCTTCCAATGCGGAGTCACCTAGTGCAG”, the binding signal is 9020 fluorescence intensity (a.u.).
With “ATTTGTTGTTTCATTTGTATTGTTTTGTGTTGGTTTATGTCGGAGTCACCTAGTGCAG” the figure was 8940 fluorescence intensity (a.u.); with “GGCGATCCGGCTTAACTACTTTGTTTGTTTCTCTGTGCAACGGAGTCACCTAGTGCAG”, 8480 fluorescence intensity (a.u.); with “GTTGGTTTTGGGGTTTTGGAGCGTTGCGGATTGCCACGGCCGGAGTCACCTAGTGCAG”, 10300 fluorescence intensity (a.u.).
The same measure for “GGTGGTGTTGTTGGTGGTGCAGTTCTTGGAGTCACATGGTCGGAGTCACCTAGTGCAG”: 10300 fluorescence intensity (a.u.).
Regarding “CGCTGTTCAGACGTTGACTCTCGTTGTTTTTATAGTTTTTCGGAGTCACCTAGTGCAG”, the binding signal was 14600 fluorescence intensity (a.u.).
As for “ATATATATATATATATATATATATATGCAGCAACAGGGCCCGGAGTCACCTAGTGCAG”, the binding signal was 17400 fluorescence intensity (a.u.).
Regarding “GTCTACTATCCTCTTTCATTGTCTTTTTGTTGGTTGGTTTCGGAGTCACCTAGTGCAG”, the binding signal was 17600 fluorescence intensity (a.u.).
In the case of “GCGGCGGCGGGGCGGCGTCGGGGAGGGAGGAGGAGCAGTGCGGAGTCACCTAGTGCAG”, the binding signal was 10700 fluorescence intensity (a.u.).
As to “GGTTTGGAGGCGGAGGTGGCGCTGGAGGAGGCGGCGGTCTCGGAGTCACCTAGTGCAG”, the binding signal is 9970 fluorescence intensity (a.u.).
In the case of “ACCTAGTACGTATACACCTCAATCCATTATAAATAGCAACCGGAGTCACCTAGTGCAG”, the binding signal is 8280 fluorescence intensity (a.u.).
As for “GTGTTCATTGCTAGTTGCATTGTGGTTTTCTAGTTAATTACGGAGTCACCTAGTGCAG”, the binding signal is 9000 fluorescence intensity (a.u.).
Consider “CTACTCCCTCCATTTCGAAATGTTTGACACCGTTGACTTTCGGAGTCACCTAGTGCAG”, for which the binding signal was 13900 fluorescence intensity (a.u.).
